Results on seven compounds are retold here after PubChem BioAssay (NCI).

This is part of a sample that, as a whole, favours compounds with a hit. Of some 83,000 tested, about 20% had one in any assay.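 Method: cells in 96-well plates; compound added at one concentration; 48 h incubation; percent growth measured; values under 10 scored active.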 Unmarked numbers belong to inactive results. Active and inactive are the calls of the source.

Holding throughout (assay): NCI-60 one-dose screen, 48 h (100 = growth as untreated, 0 = no growth, -100 = all killed)
What all share (settings): 10 µM unless noted

The subject of test [1] is SK-MEL-2 melanoma.
Test [2] relates to EKVX NSCLC.
Test [3] has as its system SN12C renal.
In test [4] the test system is UO-31 renal.
The test system of test [5] is TK-10 renal.
The subject of test [6] is ACHN renal.
In test [7] the test system is CAKI-1 renal.
Test [8] relates to A498 renal.
Test [9] concerns CCRF-CEM leukemia.
Test [10] deals with MOLT-4 leukemia.
Test [11] concerns SR leukemia.
Test [12] has as its system RPMI-8226 leukemia.
For test [13], the system named is OVCAR-8 ovarian.
The test system of test [14] is OVCAR-5 ovarian.
In test [15] the test system is OVCAR-4 ovarian.
For test [16], the system named is SK-OV-3 ovarian.
The test system of test [17] is IGROV1 ovarian.
Test [18] deals with OVCAR-3 ovarian.
Test [19] concerns HS 578T breast.
For test [20], the system named is NCI/ADR-RES ovarian.

With `COc1cc2cc(NCc3cccc(Cl)c3)nc(C)c2cc1OC`, the growth in test [1] was 38.6%; in test [2], 60%; in test [3], 44.6%; in test [4], 36%; in [5], 45.9%; in test [6], 43.5%. Also, the growth in test [7] is 52%; in test [8], 7.63% (active); in test [9], 27.5%; in test [10], 30.4%; in [11] it was 29.6%; in [12], 8.04% (active). Moreover, the growth in [13] was 45.3%; in test [14], 43.7%; in test [15], 68%; in test [16], 56.9%; in test [17], 24.6%; in [18], 60.1%. In addition, the growth in test [19] is 76.3%; in [20] it was 42.5%.
For `CC(C)c1ccc(C(=O)Nc2nc3ccc(O)c(CN(C)C)c3s2)cc1`, the growth in [1] was 102%; in test [2], 95.8%; in [3], 90.7%; in test [4], 91.2%; in [5], 99.6%; in test [6] it was 81.6%. Further, the growth is 65.4% in test [7]; 72.3% in test [8]; 73.5% in test [9]; 62.7% in test [10]; 32.9% in test [11]; 70.1% in test [12]. Besides, the growth in test [13] is 82.8%; in [14], 70.1%; in test [15] it was 74.4%; in [16], 90.8%; in test [17] it was 80.7%; in [18], 91.3%. Besides, the growth in test [19] was 86.8%; in test [20], 87.8%.
With `NS(=O)(=O)c1ccc(N=Nc2c(O)n(Cc3ccccc3)c3ccc(Cl)cc23)cc1`, the growth in test [1] is 98.6%; in [2] it was 91.2%; in test [3], 87.3%; in test [4] it was 81.2%; in [5], 95%; in test [6] it was 64.9%. Besides, the growth in test [7] was 64.4%; in [8] it was 78.3%; in test [9] it was 96.2%; in [10] it was 72.2%; in test [11], 60.2%; in test [12] it was 90.7%. Also, the growth in test [13] was 65.1%; in [14] it was 86.8%; in test [15], 28.7%; in test [16], 74.3%; in [17], 84%; in test [18], 89.4%. For the same compound, the growth in [19] is 44.8%; in test [20] it was 82.5%.
On to `O=S(=O)(NCCCNc1nccc(-c2c(-c3ccc(F)c(O)c3)nc3sccn23)n1)c1ccccc1`, for which the growth in test [1] was 24.9%; in [2], 106%; in test [3], 59%; in test [4] it was 31.1%; in test [5], 120%; in [6] it was 52.3%. The growth in test [7] is 55.9%; in [8], 104%; in test [9], 38.2%; in test [10], 50.9%; in [11], 33.9%; in [12], 40.3%. Further, the growth in [13] is 54.2%; in [14], 113%; in test [15], 75.6%; in test [16], 78%; in test [17], 65%; in [18], 66%. Moreover, the growth was 72.8% in [19] and 100% in test [20].
With `COc1ccc2c(c1OC)CO[C@@H]2[C@H]1c2c(cc3c(c2OC)OCO3)CCN1S(=O)(=O)c1cn(C)cn1`, the growth in test [1] is 36.3%; in test [2], 45.6%; in [3], 41.1%; in [4], 46.2%; in test [5], 54.1%; in test [6], 36.6%. Further, the growth in test [7] was 31.7%; in [8], -21.3% (active); in test [9], 21.4%; in test [10], 27.4%; in test [11], 23.7%; in test [12], 16.5%. In addition, the growth in [13] was 20.4%; in test [14] it was 35.1%; in test [15], 51.5%; in test [16], 22.2%; in [17], 24.7%; in test [18] it was -35.3% (active). The growth is 15.5% in test [19] and 3.64% (active) in [20].
`COc1ccc(/C=N/NC(=O)c2ccc(-n3cc(-c4ccccc4)nn3)cc2)cc1OC`: the growth in [1] is 108%; in test [2], 102%; in test [3] it was 103%; in test [4] it was 108%; in test [5] it was 113%; in [6] it was 98%. Also, the growth in test [7] was 81%; in test [8], 100%; in [9], 99.2%; in test [10] it was 95.6%; in test [11], 111%; in test [12] it was 61.8%. For the same compound, the growth is 99% in test [13]; 97.9% in test [14]; 106% in [15]; 99.3% in [16]; 95.6% in test [17]; 129% in [18]. Also, the growth in test [19] is 103%; in [20] it was 101%.
In the case of `CCOC(=O)c1c(C(=O)c2cn(C)c3ccc(Br)cc23)c(-c2cn(C)c3ccc(Br)cc23)n(NC(=O)OC(C)(C)C)c1C`, the growth in test [1] was 57.8% [100 µM]; in test [2] it was 80.5% [100 µM]; in [3], 92% [100 µM]; in test [4], 58.7% [100 µM]; in [5] it was 69.2% [100 µM]; in [6], 78.9% [100 µM]. Besides, the growth in test [7] is 43.9% [100 µM]; in test [8] it was 87.2% [100 µM]; in test [9], 102% [100 µM]; in test [10], 99.5% [100 µM]; in test [11], 89.1% [100 µM]; in test [12], 69.2% [100 µM]. Further, the growth is 71.8% [100 µM] in test [13]; 92.3% [100 µM] in test [14]; 105% [100 µM] in test [15]; 54.8% [100 µM] in test [16]; 70.7% [100 µM] in test [17]; 88.5% [100 µM] in test [18]. For the same compound, the growth in test [19] was 46.8% [100 µM]; in test [20], 85.4% [100 µM].
